Results from ChEMBL document CHEMBL4513141, “CO-ADD screening of NIH (USA) - Clinical Collection” (2021).
Measured potencies and affinities stand elsewhere. Square brackets hold non-standard residues; d marks the D form. Peptide text beside a SMILES is read from it. pGlu = O=C1CC[C@@H](C(=O)O)N1; Thz = O=C(O)[C@@H]1CSCN1

test system: Cryptococcus neoformans; conditions: Concentration 20 uM; ASSAY_TEST Inhibition of Fungal Growth; detection method Resazurin; Absorption (OD600-OD570); plate type 384well; NBS; CORNING #3640

Compound | Inhibition [%]
CCCCNC(=O)NS(=O)(=O)c1ccc(C)cc1 [TOLBUTAMIDE] | 0.26
Nc1c2c(nc3c1CCC3)CCCC2 [IPIDACRINE] | -0.69
O=C1CC[C@@H](C(=O)N2CSC[C@H]2C(=O)O)N1 [PIDOTIMOD] ([pGlu]-[Thz]-OH) | -3.45
Cc1nc(=O)c2cc(CN(C)c3ccc(C(=O)N[C@@H](CCC(=O)O)C(=O)O)s3)ccc2[nH]1 [RALTITREXED] | -0.58
COc1cc(C)c(/C=C/C(C)=C/C=C/C(C)=C/C(=O)O)c(C)c1C [ACITRETIN] | -7.56
CCOC(=O)N1CCC(=C2c3ccc(Cl)cc3CCc3cccnc32)CC1 [LORATADINE] | -7.17
O=C1c2c(O)cc(O)cc2O[C@H](c2ccc(O)c(O)c2)[C@@H]1O | -8.67
O=C(O)c1cc2ccccc2c(Cc2c(O)c(C(=O)O)cc3ccccc23)c1O.OCCOCCN1CCN(C(c2ccccc2)c2ccc(Cl)cc2)CC1 [HYDROXYZINE PAMOATE] | 7.04
Cl.O.c1cnc(N2CCN(Cc3ccc4c(c3)OCO4)CC2)nc1 | -7.46
CS(=O)(=O)O.Oc1ccc(C2CNCCc3c2cc(O)c(O)c3Cl)cc1 (stereo not given) [FENOLDOPAM MESYLATE] | -12.04
